# According to PubChem BioAssay (NCATS):
# Results filed as inconclusive are left out. Unmarked numbers belong to inactive results. Activity calls are given as the source filed them. Calls come from the whole dose curve; as a rule, active = well fitted inhibition curve with a large enough effect; inconclusive = small, poorly fitted or top-dose-only effect; inactive = flat fitted curve, though single readings scatter.
# How the values were obtained:
# CRL-7250 = normal cell line; experiment: Cytotoxic Profiling of Annotated Libraries Using Quantitative High-Throughput Screening (AID 1296008); details: Five cell lines viability, CellTiter-Glo ATP luminescence, 48-72 h; max response: hits give low values; note: nearly all actives have a fitted effect of over 60% in size
# Summary of the method: (§1)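 Cytotoxicity was measured as CellTiter-Glo ATP luminescence, read after 10 min at room temperature. Compound treatment of the cells lasted 48 or 72 hr at 37 degrees Celsius in a qHTS format.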
# HEK293 = experiment: as above; details: Five cell lines viability, CellTiter-Glo ATP luminescence, 48-72 h; max response: hits give low values
# Summary of the method: as §1
# % is set by controls: 0 for no effect and ±100 for the full control effect; potency is the fitted concentration of half-maximal effect.
compound,measurement,setting,value
COC(=O)c1ccc(OC(CO)C(O)c2ccc(O)c(OC)c2)c(OC)c1 (configuration not stated),max response,CRL-7250,0.832%
same,max response,HEK293,1.51%
CC1=C(C)C(=O)OC(C(C)C2CCC3C4C5OC5C5(O)CC(OC6OC(CO)C(OC7OC(C)C(O)C(O)C7O)C(O)C6O)CC(O)C5(C)C4CCC23C)C1 (configuration not stated),outcome,CRL-7250,inactive
same,max response,HEK293,-0.932%
COc1ccc(F)cc1-c1cc(NC(=O)[C@@H]2CCCNC2)ncc1Cl,Potency,CRL-7250,291 nM (active)
same,Potency,HEK293,259 nM (active)
Cc1ccc(-c2c(C(=O)CF)n(CCCO)c3ncnc(N)c23)cc1,max response,CRL-7250,-0.58%
same,outcome,HEK293,inactive
CC/C=C/CC1=C(CCCCC(CCC(=O)O)OC(C)=O)CCC1=O (configuration not stated),max response,CRL-7250,-18.8%
same,max response,HEK293,-16.2%
COc1ccc([C@@]2(O)c3c(ccc4c3OC(C)(CCC=C(C)C)C=C4)NC(=O)[C@@H]2OC)cc1 (some centres not stated),max response,CRL-7250,4.89%
same,max response,HEK293,-3.72%
C=CC(=O)Nc1cccc(CN2C(=O)N(c3c(Cl)c(OC)cc(OC)c3Cl)Cc3cnc(NCCCCN(CC)CC)nc32)c1,Potency,CRL-7250,10300 nM (active)
same,Potency,HEK293,16400 nM (active)
C/C1=C\[C@H]2OC(=O)[C@@H](C)[C@@H]2CC/C(C(=O)O)=C/CC1,max response,CRL-7250,-1.29%
same,max response,HEK293,-16.7%
CCC(C)C(=O)OC1CC(O)C23C4OCC5(C(O)CC2C1(C)C(O)O4)C3C(=O)CC1(C)C(c2ccoc2)CC2OC215 (configuration not stated),Potency,CRL-7250,3550 nM (active)
same,Potency,HEK293,2520 nM (active)
CCc1cccc(CC)c1NC(=O)c1nn(C)c2c1CCc1cnc(Nc3ccc(C(=O)NC4CCN(C)CC4)cc3OC(F)(F)F)nc1-2,max response,CRL-7250,-0.147%
same,Potency,HEK293,1780 nM (active)
CCOc1ccc2nc(SCCN3CCOCC3)[nH]c2c1,max response,CRL-7250,-3.31%
same,max response,HEK293,-19.2%
C=C1CCC2C(C)(C(=O)O)CCCC2(C)C1CCC(C)CC(=O)O (configuration not stated),max response,CRL-7250,1.5%
same,max response,HEK293,-0.0508%
C/C=C(/COC(=O)/C(C)=C/C)C(=O)OC(CC)c1ccc(OC)c(OC)c1 (configuration not stated),max response,CRL-7250,3.89%
same,max response,HEK293,4.08%
CC(=O)O[C@H]1C[C@@]2(C)[C@@H](CC[C@H]3[C@@]4(C)C=CC(=O)[C@@H](C)[C@@H]4[C@H](O)C(=O)[C@@]32C)/C1=C(/CCC=C(C)C)C(=O)O,max response,CRL-7250,-28.1%
same,max response,HEK293,-6.72%
COC(=O)CC1CC(c2ccc(O)cc2)=NO1 (configuration not stated),max response,CRL-7250,-3.02%
same,max response,HEK293,0.726%
CC(C)=CC/C=C(\C)[C@H]1CC[C@]2(C)[C@@H]1[C@H](O)C[C@@H]1[C@@]3(C)CC[C@H](O)C(C)(C)[C@@H]3[C@@H](O[C@@H]3O[C@H](CO)[C@@H](O)[C@H](O)[C@H]3O)C[C@]12C,max response,CRL-7250,2.02%
same,max response,HEK293,-11.4%
CC1(C)CCC2(C(=O)OC3OC(CO)C(O)C(O)C3O)CCC3(C)C(=CCC4C5(C)CCC(OC6OC(C(=O)O)C(OC7OC(CO)C(O)C(O)C7O)C(OC7OC(CO)C(O)C(O)C7O)C6O)C(C)(C)C5CCC43C)C2C1 (configuration not stated),max response,CRL-7250,3.03%
same,max response,HEK293,4.12%
O=C1NC2CCc3nc4ccccc4c(=O)n3C2=Nc2ccccc21 (configuration not stated),max response,CRL-7250,2.4%
same,max response,HEK293,-3.35%
CC1COC(Nc2ccc3ncnc(Nc4ccc(OCc5nccs5)c(Cl)c4)c3c2)=N1 (configuration not stated),Potency,CRL-7250,9200 nM (active)
same,Potency,HEK293,11600 nM (active)
Cc1cc(O)c(-c2ccc([C@@H](C)CN(C)C)cc2)c2c1[nH]c(=O)c1sccc12,Potency,CRL-7250,116 nM (active)
same,Potency,HEK293,25.9 nM (active)
NC(=O)[C@H](O[C@@H]1O[C@H](CO)[C@@H](O)[C@H](O)[C@H]1O)c1ccccc1,outcome,CRL-7250,inactive
same,max response,HEK293,-3.01%
O=C(O)CC1CCC(c2ccc(-c3ccc4nc(C(=O)NCc5ccc(OC(F)(F)F)cc5)cn4c3)cc2)CC1 (configuration not stated),max response,CRL-7250,4.28%
same,max response,HEK293,-9.35%
CCC(Nc1ncnc2nc[nH]c12)c1nc2cccc(F)c2c(=O)n1-c1ccccc1 (configuration not stated),max response,CRL-7250,-7.4%
same,max response,HEK293,-7.81%
C=CCC1=C[C@]2(OC)[C@H](C)[C@@H](c3ccc(O)c(OC)c3)O[C@]2(OC)CC1=O,max response,CRL-7250,-0.729%
same,max response,HEK293,0.3%
C=C1C[C@]23C[C@H]1CC[C@H]2[C@@]1(C)CCC[C@@]2(C)C(=O)O[C@@H]([C@@H]3O)[C@@H]12,max response,CRL-7250,-15.4%
same,max response,HEK293,-8.12%
Cc1oc2ccccc2c1CNC(=O)NCc1cccs1,max response,CRL-7250,1.28%
same,max response,HEK293,-27.1%
